# Results taken from publication PMC7862700, “An all-to-all approach to the identification of sequence-specific readers for epigenetic DNA modifications on cytosine”.
# Tests used:
# Assay in all cases: DAPPL (digital affinity profiling via proximity ligation, sequencing); 10 mM Tris-HCl pH 7.5, 50 mM NaCl, 1 mM DTT, 4% glycerol, room temperature, 30 min; GST-TFs on glutathione beads, 16-mer random dsDNA library, 0.1% formaldehyde crosslink after washing; high values mean tight binding
# FEV = molecular target: T1, FEV (Homo sapiens, UniProt Q99581 1-238); conditions: protein: recombinant; tags: N-terminal GST; dsDNA, one strand shown
# T1 sequence: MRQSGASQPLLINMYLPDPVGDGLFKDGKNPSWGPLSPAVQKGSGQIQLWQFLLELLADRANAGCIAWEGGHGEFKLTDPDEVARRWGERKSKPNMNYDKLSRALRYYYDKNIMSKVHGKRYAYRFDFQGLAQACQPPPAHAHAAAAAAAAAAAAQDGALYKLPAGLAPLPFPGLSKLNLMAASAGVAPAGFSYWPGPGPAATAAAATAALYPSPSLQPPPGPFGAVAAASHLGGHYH
# Procedure, shortened: (§1)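 After expression in yeast as GST fusions, human transcription factors were bound to glutathione beads, DNA-barcoded and mixed with a tag-only sample. The pools were incubated with 200 nmole of a 16-mer random double-stranded DNA library in Tris/NaCl/DTT/glycerol buffer (30 min, room temperature), washed and crosslinked with 0.1% formaldehyde. Proximity ligation with BsaI/T4 ligase ran for 1 h at 37 °C, before PCR amplification and sequencing on an Illumina NextSeq500. Binding signal is a hexamer's read frequency for a factor divided by its frequency for the tag-only sample.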
# ETV5 = ETV5 (Homo sapiens, UniProt P41161 1-510); conditions: protein: recombinant; tags: N-terminal GST; dsDNA, one strand shown
# ETV5, sequence (P41161 whole entry): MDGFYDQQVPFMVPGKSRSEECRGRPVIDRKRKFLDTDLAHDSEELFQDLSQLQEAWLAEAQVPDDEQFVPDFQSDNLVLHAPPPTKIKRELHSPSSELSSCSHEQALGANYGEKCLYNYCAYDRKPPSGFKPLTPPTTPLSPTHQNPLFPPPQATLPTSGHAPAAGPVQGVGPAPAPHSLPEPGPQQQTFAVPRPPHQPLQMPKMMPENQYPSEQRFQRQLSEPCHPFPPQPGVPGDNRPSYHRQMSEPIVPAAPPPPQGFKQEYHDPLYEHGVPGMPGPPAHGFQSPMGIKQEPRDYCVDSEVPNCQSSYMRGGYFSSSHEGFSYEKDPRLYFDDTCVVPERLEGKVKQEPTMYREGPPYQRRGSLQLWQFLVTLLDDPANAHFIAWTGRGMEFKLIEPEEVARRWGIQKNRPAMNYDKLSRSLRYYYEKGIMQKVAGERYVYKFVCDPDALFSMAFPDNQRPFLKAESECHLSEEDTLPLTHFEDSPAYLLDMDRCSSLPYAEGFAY
# Procedure, shortened: as §1
# HSF1 = HSF1 (Homo sapiens, UniProt Q00613 1-529); conditions: protein: recombinant; tags: N-terminal GST; chain copies: 3; dsDNA, one strand shown
# HSF1, sequence (Q00613 whole entry): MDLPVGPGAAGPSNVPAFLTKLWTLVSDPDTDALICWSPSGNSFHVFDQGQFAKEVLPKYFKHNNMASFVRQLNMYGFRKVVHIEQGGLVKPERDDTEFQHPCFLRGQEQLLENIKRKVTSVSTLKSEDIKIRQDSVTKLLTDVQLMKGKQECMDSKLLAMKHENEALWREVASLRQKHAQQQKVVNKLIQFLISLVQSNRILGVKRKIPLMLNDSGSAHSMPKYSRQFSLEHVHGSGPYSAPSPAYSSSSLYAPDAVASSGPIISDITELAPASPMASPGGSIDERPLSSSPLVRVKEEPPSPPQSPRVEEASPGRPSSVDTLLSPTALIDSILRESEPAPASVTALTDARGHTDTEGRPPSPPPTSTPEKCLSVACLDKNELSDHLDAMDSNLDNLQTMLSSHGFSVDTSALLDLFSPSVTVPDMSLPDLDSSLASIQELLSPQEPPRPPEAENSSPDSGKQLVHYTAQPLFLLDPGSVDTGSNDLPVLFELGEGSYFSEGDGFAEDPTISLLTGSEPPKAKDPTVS
# Procedure, shortened: as §1
# SPIC = molecular target: T2, SPIC (Homo sapiens, UniProt Q8N5J4 1-248); conditions: protein: recombinant; tags: N-terminal GST; dsDNA, one strand shown
# T2 sequence: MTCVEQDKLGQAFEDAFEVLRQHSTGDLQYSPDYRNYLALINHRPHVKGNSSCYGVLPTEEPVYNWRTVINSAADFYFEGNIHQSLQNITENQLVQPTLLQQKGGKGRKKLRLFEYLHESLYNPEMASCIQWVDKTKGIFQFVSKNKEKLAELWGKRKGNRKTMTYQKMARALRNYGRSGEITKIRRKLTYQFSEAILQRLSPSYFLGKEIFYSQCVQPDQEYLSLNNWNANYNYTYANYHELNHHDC
# Procedure, shortened: as §1
# ELF4 = ELF4 (Homo sapiens, UniProt Q99607 1-663); conditions: protein: recombinant; tags: N-terminal GST; dsDNA, one strand shown
# ELF4, sequence (Q99607 whole entry): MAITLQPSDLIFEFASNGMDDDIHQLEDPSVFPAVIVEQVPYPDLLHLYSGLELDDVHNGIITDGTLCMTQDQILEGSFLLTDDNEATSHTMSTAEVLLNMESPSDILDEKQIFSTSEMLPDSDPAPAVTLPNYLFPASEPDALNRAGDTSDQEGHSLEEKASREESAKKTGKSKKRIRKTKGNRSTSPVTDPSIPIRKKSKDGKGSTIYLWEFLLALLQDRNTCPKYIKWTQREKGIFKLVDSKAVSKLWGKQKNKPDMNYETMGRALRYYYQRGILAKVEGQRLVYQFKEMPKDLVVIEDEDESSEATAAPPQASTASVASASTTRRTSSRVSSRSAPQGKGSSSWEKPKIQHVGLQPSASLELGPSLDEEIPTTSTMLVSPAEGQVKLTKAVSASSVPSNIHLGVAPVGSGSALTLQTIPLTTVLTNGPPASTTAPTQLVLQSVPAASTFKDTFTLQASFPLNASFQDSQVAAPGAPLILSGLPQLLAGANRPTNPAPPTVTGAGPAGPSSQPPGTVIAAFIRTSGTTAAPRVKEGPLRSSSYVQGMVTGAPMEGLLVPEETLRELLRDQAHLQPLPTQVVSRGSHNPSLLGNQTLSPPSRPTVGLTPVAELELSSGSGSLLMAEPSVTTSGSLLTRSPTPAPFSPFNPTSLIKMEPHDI
# Procedure, shortened: as §1
# ELK4 = molecular target: T3, ELK4 (Homo sapiens, UniProt P28324-2 1-405); conditions: protein: recombinant; tags: N-terminal GST; dsDNA, one strand shown
# T3 sequence: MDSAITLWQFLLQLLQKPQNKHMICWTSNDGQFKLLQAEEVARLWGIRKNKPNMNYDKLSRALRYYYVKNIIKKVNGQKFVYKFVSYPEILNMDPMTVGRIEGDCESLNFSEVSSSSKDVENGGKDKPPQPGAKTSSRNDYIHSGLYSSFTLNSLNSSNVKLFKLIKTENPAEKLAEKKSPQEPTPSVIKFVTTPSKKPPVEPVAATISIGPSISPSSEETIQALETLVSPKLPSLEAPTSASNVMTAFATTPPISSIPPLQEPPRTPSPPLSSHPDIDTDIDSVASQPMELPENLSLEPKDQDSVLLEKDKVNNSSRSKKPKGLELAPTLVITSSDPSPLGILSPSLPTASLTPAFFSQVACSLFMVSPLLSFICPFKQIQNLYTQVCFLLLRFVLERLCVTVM
# Procedure, shortened: as §1
# ETV2 = molecular target: T4, ETV2 (Homo sapiens, UniProt O00321 1-342); conditions: protein: recombinant; tags: N-terminal GST; dsDNA, one strand shown
# T4 sequence: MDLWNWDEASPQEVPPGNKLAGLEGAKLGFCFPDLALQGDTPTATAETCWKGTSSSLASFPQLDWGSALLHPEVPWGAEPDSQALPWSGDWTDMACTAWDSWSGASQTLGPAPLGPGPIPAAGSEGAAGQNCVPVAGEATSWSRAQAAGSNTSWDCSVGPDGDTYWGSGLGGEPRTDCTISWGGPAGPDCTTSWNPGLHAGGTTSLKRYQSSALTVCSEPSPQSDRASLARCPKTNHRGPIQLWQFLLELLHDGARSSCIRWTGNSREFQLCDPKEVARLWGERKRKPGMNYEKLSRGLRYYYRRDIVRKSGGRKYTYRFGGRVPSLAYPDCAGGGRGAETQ
# Procedure, shortened: as §1
# ELF3 = molecular target: T5, ELF3 (Homo sapiens, UniProt P78545 1-371); conditions: protein: recombinant; tags: N-terminal GST; dsDNA, one strand shown
# T5 sequence: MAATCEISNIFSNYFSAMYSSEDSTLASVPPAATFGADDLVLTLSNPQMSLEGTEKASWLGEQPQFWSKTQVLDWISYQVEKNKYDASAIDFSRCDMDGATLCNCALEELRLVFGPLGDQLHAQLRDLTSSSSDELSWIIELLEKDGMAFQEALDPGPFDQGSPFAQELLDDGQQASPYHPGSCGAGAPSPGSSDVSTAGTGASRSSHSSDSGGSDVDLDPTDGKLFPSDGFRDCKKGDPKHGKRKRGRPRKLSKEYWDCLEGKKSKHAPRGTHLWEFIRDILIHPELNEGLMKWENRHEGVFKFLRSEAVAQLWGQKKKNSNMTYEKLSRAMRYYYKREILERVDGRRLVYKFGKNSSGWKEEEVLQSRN
# Procedure, shortened: as §1
# CRX = CRX (Homo sapiens, UniProt O43186 1-299); conditions: protein: recombinant; tags: N-terminal GST; dsDNA, one strand shown
# CRX, sequence (O43186 whole entry): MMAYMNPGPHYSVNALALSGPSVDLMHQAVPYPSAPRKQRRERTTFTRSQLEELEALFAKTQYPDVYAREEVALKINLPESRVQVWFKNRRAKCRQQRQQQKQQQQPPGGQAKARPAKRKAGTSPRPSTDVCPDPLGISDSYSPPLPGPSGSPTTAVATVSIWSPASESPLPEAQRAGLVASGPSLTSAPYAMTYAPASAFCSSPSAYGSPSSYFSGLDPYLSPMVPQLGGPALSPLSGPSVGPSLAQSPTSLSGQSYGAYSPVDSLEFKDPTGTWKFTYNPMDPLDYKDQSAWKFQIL
# Procedure, shortened: as §1
# ETV1 = ETV1 (Homo sapiens, UniProt P50549 1-477); conditions: protein: recombinant; tags: N-terminal GST; dsDNA, one strand shown
# ETV1, sequence (P50549 whole entry): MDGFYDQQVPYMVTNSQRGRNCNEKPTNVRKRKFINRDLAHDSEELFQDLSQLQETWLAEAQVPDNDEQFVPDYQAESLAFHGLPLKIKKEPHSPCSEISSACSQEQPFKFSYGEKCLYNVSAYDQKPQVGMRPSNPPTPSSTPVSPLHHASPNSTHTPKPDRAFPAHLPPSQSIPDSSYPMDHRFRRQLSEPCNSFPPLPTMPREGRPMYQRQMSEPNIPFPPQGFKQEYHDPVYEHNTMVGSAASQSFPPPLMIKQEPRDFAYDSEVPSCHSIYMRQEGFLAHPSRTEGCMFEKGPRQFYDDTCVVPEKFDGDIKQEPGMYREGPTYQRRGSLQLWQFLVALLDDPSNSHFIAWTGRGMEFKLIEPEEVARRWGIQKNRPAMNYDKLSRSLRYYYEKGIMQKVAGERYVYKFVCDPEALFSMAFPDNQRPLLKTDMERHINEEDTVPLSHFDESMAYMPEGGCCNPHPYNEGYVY
# Procedure, shortened: as §1
# ERF = molecular target: T6, ERF (Homo sapiens, UniProt P50548 1-548); conditions: protein: recombinant; tags: N-terminal GST; dsDNA, one strand shown
# T6 sequence: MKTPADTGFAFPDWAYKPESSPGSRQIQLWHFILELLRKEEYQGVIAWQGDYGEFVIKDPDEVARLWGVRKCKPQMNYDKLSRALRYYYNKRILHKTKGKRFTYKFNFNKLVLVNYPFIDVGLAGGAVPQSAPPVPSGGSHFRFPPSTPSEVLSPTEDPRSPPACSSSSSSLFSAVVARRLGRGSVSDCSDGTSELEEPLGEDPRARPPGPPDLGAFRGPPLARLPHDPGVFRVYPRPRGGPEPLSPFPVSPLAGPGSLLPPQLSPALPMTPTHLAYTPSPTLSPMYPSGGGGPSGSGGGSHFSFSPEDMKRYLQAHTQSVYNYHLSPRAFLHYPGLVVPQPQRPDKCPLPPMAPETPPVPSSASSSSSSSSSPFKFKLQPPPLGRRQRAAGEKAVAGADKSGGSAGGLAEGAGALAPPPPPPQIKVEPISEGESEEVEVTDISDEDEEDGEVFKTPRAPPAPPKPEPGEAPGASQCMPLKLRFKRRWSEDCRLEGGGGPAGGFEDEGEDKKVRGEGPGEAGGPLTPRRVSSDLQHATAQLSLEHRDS
# Procedure, shortened: as §1
# ETV3L = molecular target: T7, ETV3L (Homo sapiens, UniProt Q6ZN32 1-361); conditions: protein: recombinant; tags: N-terminal GST; dsDNA, one strand shown
# T7 sequence: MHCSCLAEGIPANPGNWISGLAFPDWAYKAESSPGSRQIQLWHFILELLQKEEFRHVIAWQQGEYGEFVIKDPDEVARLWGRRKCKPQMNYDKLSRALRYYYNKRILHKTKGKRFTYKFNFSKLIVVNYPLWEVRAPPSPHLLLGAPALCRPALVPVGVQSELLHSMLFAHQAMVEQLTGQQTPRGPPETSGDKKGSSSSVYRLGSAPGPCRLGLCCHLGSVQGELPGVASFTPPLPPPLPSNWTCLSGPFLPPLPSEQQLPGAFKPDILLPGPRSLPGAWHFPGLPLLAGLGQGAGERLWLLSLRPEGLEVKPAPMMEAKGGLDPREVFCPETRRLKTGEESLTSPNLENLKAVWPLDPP
# Procedure, shortened: as §1
# ETS2 = molecular target: T8, ETS2 (Homo sapiens, UniProt P15036 1-469); conditions: protein: recombinant; tags: N-terminal GST; dsDNA, one strand shown
# T8 sequence: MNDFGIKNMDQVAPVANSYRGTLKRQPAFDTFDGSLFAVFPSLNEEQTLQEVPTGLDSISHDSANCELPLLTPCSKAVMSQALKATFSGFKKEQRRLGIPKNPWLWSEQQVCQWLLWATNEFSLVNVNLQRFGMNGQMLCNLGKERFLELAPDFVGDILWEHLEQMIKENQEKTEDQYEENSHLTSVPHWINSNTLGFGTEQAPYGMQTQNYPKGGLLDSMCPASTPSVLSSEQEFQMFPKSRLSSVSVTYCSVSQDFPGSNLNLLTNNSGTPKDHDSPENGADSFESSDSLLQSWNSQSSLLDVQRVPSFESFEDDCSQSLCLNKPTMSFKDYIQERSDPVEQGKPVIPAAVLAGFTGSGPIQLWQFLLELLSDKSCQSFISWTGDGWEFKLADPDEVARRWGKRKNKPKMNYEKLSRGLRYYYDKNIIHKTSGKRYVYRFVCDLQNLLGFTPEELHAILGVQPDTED
# Procedure, shortened: as §1
# SPDEF = molecular target: T9, SPDEF (Homo sapiens, UniProt O95238 1-335); conditions: protein: recombinant; tags: N-terminal GST; dsDNA, one strand shown
# T9 sequence: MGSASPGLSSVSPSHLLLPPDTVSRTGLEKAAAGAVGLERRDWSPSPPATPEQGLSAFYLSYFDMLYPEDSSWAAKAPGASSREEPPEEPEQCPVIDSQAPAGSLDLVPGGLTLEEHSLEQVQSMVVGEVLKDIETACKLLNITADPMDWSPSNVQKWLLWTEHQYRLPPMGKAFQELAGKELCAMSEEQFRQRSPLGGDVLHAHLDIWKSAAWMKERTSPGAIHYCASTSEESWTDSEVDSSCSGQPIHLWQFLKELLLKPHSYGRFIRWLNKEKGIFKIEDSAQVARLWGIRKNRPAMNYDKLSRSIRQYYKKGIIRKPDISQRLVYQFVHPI
# Procedure, shortened: as §1
# ETV7 = molecular target: T10, ETV7 (Homo sapiens, UniProt Q9Y603 1-341); conditions: protein: recombinant; tags: N-terminal GST; dsDNA, one strand shown
# T10 sequence: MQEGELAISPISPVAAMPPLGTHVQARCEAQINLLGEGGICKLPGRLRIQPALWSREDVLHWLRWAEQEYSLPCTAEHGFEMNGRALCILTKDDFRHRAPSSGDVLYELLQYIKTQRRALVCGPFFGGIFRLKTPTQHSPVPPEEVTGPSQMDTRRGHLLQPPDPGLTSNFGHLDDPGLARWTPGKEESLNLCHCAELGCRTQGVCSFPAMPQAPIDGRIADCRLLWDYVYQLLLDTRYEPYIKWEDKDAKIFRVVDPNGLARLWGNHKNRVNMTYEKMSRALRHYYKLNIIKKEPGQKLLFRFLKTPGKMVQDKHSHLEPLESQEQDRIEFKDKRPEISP
# Procedure, shortened: as §1
# ELF5 = molecular target: T11, ELF5 (Homo sapiens, UniProt Q9UKW6-2 1-255); conditions: protein: recombinant; tags: N-terminal GST; dsDNA, one strand shown
# T11 sequence: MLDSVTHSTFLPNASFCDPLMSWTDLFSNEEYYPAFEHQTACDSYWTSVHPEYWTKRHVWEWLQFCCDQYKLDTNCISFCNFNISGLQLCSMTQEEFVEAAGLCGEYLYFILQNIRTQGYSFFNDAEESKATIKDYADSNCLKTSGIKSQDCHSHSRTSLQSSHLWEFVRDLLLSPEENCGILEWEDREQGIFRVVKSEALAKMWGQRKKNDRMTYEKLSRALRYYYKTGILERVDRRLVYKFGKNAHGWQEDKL
# Procedure, shortened: as §1
# ETV3 = molecular target: T12, ETV3 (Homo sapiens, UniProt P41162-2 1-143); conditions: protein: recombinant; tags: N-terminal GST; dsDNA, one strand shown
# T12 sequence: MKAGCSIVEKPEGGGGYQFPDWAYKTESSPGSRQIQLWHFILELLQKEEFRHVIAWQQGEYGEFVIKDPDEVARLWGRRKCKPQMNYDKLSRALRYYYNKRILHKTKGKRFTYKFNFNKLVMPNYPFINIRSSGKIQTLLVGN
# Procedure, shortened: as §1
# ETV6 = ETV6 (Homo sapiens, UniProt P41212 1-452); conditions: protein: recombinant; tags: N-terminal GST; dsDNA, one strand shown
# ETV6, sequence (P41212 whole entry): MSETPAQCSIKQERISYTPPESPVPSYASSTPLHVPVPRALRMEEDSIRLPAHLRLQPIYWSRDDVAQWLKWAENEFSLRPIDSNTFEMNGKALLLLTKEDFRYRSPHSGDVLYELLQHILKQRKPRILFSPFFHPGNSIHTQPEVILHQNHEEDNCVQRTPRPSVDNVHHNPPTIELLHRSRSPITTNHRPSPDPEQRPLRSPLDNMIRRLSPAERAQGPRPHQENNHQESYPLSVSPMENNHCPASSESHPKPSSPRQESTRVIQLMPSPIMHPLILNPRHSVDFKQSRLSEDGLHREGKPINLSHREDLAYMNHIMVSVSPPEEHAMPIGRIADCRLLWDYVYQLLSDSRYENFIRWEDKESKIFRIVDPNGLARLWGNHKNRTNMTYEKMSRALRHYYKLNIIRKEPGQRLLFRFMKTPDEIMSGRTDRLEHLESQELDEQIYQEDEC
# Procedure, shortened: as §1
sequence,measurement,setting,value
TAAACG,binding signal,FEV,"1.12 fold enrichment (6-mer frequency, TF over GST control)"
same,binding signal,ETV5,"1.07 fold enrichment (6-mer frequency, TF over GST control)"
same,binding signal,HSF1,"1.19 fold enrichment (6-mer frequency, TF over GST control)"
same,binding signal,SPIC,"1.05 fold enrichment (6-mer frequency, TF over GST control)"
same,binding signal,ELF4,"1.13 fold enrichment (6-mer frequency, TF over GST control)"
same,binding signal,ELK4,"1.2 fold enrichment (6-mer frequency, TF over GST control)"
same,binding signal,ETV2,"1.09 fold enrichment (6-mer frequency, TF over GST control)"
same,binding signal,ELF3,"1.07 fold enrichment (6-mer frequency, TF over GST control)"
same,binding signal,CRX,"1.44 fold enrichment (6-mer frequency, TF over GST control)"
same,binding signal,ETV1,"1.13 fold enrichment (6-mer frequency, TF over GST control)"
same,binding signal,ERF,"1.11 fold enrichment (6-mer frequency, TF over GST control)"
same,binding signal,ETV3L,"1.07 fold enrichment (6-mer frequency, TF over GST control)"
same,binding signal,ETS2,"1.16 fold enrichment (6-mer frequency, TF over GST control)"
same,binding signal,SPDEF,"1.11 fold enrichment (6-mer frequency, TF over GST control)"
same,binding signal,ETV7,"1.1 fold enrichment (6-mer frequency, TF over GST control)"
same,binding signal,ELF5,"1.1 fold enrichment (6-mer frequency, TF over GST control)"
same,binding signal,ETV3,"1.15 fold enrichment (6-mer frequency, TF over GST control)"
same,binding signal,ETV6,"1.14 fold enrichment (6-mer frequency, TF over GST control)"
